Experimental findings from PubChem BioAssay (Tox21) are described below.

The nature of experiment [1]: qHTS assay to identify small molecule agonists of the vitamin D receptor (VDR) signaling pathway - cell viability counter screen (AID 743224; active = well fitted cell-killing curve with a large enough effect in the repeat runs; note: series mostly up to about 63 µM; nearly all actives have a fitted effect of over 50% in size). Put shortly: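 Counter screen run in the same wells as the VDR-bla reporter assay: CellTiter-Glo luminescence, 30 min at room temperature, after 16 h compound treatment at 37C of cells pre-plated for 4 h.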
The nature of experiment [2]: qHTS assay to identify small molecule antagonists of the vitamin D receptor (VDR) signaling pathway - cell viability counter screen (AID 743225; active = well fitted cell-killing curve with a large enough effect in the repeat runs; note: nearly all actives have a fitted effect of over 50% in size). Put shortly: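 Viability counter screen run in the same wells as the beta-lactamase reporter assay: HEK 293T VDR-UAS-bla cells, 16 h compound exposure at 37C with 3 nM (final) 1-alpha,25-dihydroxyvitamin D3. CellTiter-Glo luminescence, 30 min, room temperature.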
For orientation: Quantitative high-throughput screening tests each substance at several concentrations.

Experiment [3] is described as follows: qHTS assay to identify small molecule agonists of the NFkB signaling pathway - cell viability counter screen (AID 1159515). Note: series mostly up to about 61 µM; nearly all actives have a fitted effect of over 55% in size. Put shortly:
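Read by CellTiter-Glo luminescence (30 min, room temperature) in the wells also used for the beta-lactamase FRET read. ME-180 NFkB-bla cells at 2,000 per well were plated overnight, then exposed to compound for 5 hr at 37 C.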

The nature of experiment [4]: qHTS assay to identify small molecule agonists of the endoplasmic reticulum stress response signaling pathway (AID 1159516; active = well fitted activation curve with a large enough effect in the signal ratio in the repeat runs, not every such curve was filed as active; the % refers to the signal ratio). The essentials: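 Ratiometric FRET readout (405 nm excitation; 460 and 530 nm emission) of a beta-lactamase gene driven by the ER stress response element, after 2 hr substrate loading. HeLa ESRE-bla cells were seeded overnight and treated with compounds for only 5 hr at 37 C.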

A short description of experiment [5]: qHTS assay to identify small molecule agonists of the endoplasmic reticulum stress response signaling pathway - cell viability counter screen (AID 1159517). Note: series mostly up to about 61 µM; nearly all actives have a fitted effect of over 50% in size. The essentials: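 After overnight attachment, ESRE-bla HeLa cells were treated with Tox21 library compounds for 5 hr. CellTiter-Glo luminescence, read 30 min post-addition at room temperature, reported viability.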

Experiment [6] in a line: qHTS assay to identify small molecule antagonists of the retinoid-related orphan receptor gamma (ROR-gamma) signaling pathway - cell viability counter screen (AID 1159520; active = well fitted cell-killing curve with a large enough effect in the repeat runs; note: nearly all actives have a fitted effect of over 50% in size; note: potency is the fitted concentration of half-maximal effect). The essentials:
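Cytotoxicity was read from cellular ATP (CellTiter-Glo luminescence) after 16 hr at 37 C with 1 uM doxycycline induction. The inducer was added 2 hr after compound transfer to Tet-on ROR gamma CHO cells.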

Experiment [7] is described as follows: qHTS assay to identify small molecule agonists of the AP-1 signaling pathway - cell viability counter screen (AID 1159525). Note: nearly all actives have a fitted effect of over 55% in size. The essentials: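 Intracellular ATP by Cell Titer Glo luminescence (30 min, RT) in the same ME-180 AP-1-bla wells after the 5 h compound exposure at 37 °C. Normalised to tetra n-octyl ammonium bromide and DMSO controls.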
A short description of experiment [8]: qHTS assay to identify small molecule agonists of the AP-1 signaling pathway (AID 1159526).
Experiment [9] has as its target Retinoic acid receptor RXR-alpha (Homo sapiens) (UniProt P19793). Briefly: qHTS assay to identify small molecule agonists of the RXR signaling pathway (AID 1159527). Note: nearly all actives have a fitted effect of over 35% in size. Put shortly:
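Agonist mode; 9-cis retinoic acid positive control. HEK 293T UAS-bla reporter cells, 2% charcoal-stripped FBS, 16 hr compound exposure at 37 C/5% CO2. LiveBLAzer B/G FRET substrate 2 hr RT; ex 405, em 460/530 nm.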

SMILES strings stand for the structures. Results filed as inconclusive are left out. A number with no mark means an inactive call. The source made the active and inactive calls. Unless noted, calls come from the whole dose curve.

Sequence of Retinoic acid receptor RXR-alpha (Homo sapiens) (P19793 whole entry, looked up): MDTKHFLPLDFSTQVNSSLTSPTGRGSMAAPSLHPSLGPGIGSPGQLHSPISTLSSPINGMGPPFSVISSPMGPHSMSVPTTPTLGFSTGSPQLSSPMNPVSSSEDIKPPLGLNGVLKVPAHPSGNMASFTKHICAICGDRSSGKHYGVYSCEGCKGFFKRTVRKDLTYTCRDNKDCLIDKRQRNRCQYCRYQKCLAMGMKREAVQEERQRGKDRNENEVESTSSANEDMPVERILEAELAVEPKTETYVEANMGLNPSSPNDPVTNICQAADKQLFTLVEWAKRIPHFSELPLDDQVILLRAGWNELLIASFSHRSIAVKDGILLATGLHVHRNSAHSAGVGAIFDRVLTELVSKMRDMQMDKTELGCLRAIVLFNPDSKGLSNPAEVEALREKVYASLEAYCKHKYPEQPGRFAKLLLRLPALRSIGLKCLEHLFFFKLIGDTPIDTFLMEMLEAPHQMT

`CCn1cc(C(=O)O)c(=O)c2cnc(N3CCNCC3)nc21`: the Potency entry in [1], in experiment [2], in experiment [3], in experiment [4], in experiment [5] and in [6] was “inactive” each time. Also, the Potency entry in experiment [7], in experiment [8] and in [9] was “inactive” each time.

For `O=[N+]([O-])c1cccc(S(=O)(=O)O)c1`, the Potency result in [1], in experiment [2], in experiment [3], in experiment [4], in experiment [5] and in [6] was “inactive” throughout. Besides, the Potency entry in experiment [7], in experiment [8] and in [9] was “inactive” in each case.

`NS(=O)(=O)c1ccc(N2CCCCS2(=O)=O)cc1`: the Potency entry in experiment [1], in experiment [2], in experiment [3], in experiment [4], in experiment [5] and in experiment [6] was “inactive” in each case. Further, the Potency result in experiment [7], in experiment [8] and in [9] was “inactive” in each case.

Turning to `CCOCC(O)COc1ccc(NC(=O)CC[S+](C)C)cc1` (centres undefined), the Potency entry in [1], in [2], in experiment [3], in experiment [4], in [5] and in experiment [6] was “inactive” throughout. Moreover, the Potency result in experiment [7], in [8] and in experiment [9] was “inactive” each time.

On to `CC(C)O.CC(C)O.CCOC(=O)/C=C(\C)O.CCOC(=O)/C=C(\C)O.[Ti]`, for which the Potency entry in experiment [1], in experiment [2], in experiment [3], in experiment [4], in experiment [5] and in experiment [6] was “inactive” in each case. Also, the Potency result in [7], in experiment [8] and in [9] was “inactive” each time.

As for `COc1cc2nc(N3CCN(C(=O)C4COc5ccccc5O4)CC3)nc(N)c2cc1OC` (centres undefined), the Potency entry in [1], in [2], in experiment [3], in experiment [4], in [5] and in [6] was “inactive” in each case. The Potency entry in experiment [7], in experiment [8] and in [9] was “inactive” in each case.

As for `C[N+]1(CC2COC(c3ccccc3)(C3CCCCC3)O2)CCCCC1` (centres undefined), the Potency entry in experiment [1], in [2], in [3], in [4], in [5] and in experiment [6] was “inactive” each time. Further, the Potency result in [7], in experiment [8] and in experiment [9] was “inactive” in each case.

Take `CCN(CC)CCNC(=O)c1cc(Br)c(N)cc1OC`: the Potency result in [1], in experiment [2], in [3], in experiment [4], in experiment [5] and in experiment [6] was “inactive” throughout. Besides, the Potency entry in experiment [7], in experiment [8] and in experiment [9] was “inactive” each time.

Turning to `Cc1ncc(CO)c(C=O)c1O`, the Potency entry in experiment [1], in [2], in [3], in experiment [4], in [5] and in experiment [6] was “inactive” in each case. Also, the Potency entry in [7], in [8] and in [9] was “inactive” in each case.

For `O=[N+]([O-])c1ccc(NCCO)c(OCCO)c1`, the Potency entry in experiment [1], in [2], in experiment [3], in [4], in [5] and in [6] was “inactive” in each case. Further, the Potency entry in experiment [7], in [8] and in experiment [9] was “inactive” in each case.

Turning to `CNC(=O)CN(CCN(CCN(CC(=O)[O-])CC(=O)NC)CC(=O)[O-])CC(=O)[O-].O.[Gd+3]`, the Potency result in experiment [1], in experiment [2], in [3], in [4], in [5] and in [6] was “inactive” in each case. The Potency entry in experiment [7], in experiment [8] and in [9] was “inactive” each time.

Regarding `Nc1ccc(N)c2c1C(=O)c1ccccc1C2=O`, the Potency result in experiment [1], in experiment [2], in [3], in experiment [4], in experiment [5] and in [7] was “inactive” throughout. In addition, the Potency entry in [8] and in experiment [9] was “inactive” each time. For the same compound, the Potency in experiment [6] is 21.7 µM (active).

For `CCCCCCCCCCCc1ccccc1`, the Potency result in experiment [1], in [2], in experiment [3], in experiment [4], in [5] and in experiment [6] was “inactive” throughout. Besides, the Potency entry in experiment [7], in experiment [8] and in experiment [9] was “inactive” throughout.

Take `COc1cc2nc(N(C)CCCNC(=O)C3CCCO3)nc(N)c2cc1OC` (centres undefined): the Potency entry in experiment [1], in [2], in experiment [3], in [4], in [5] and in experiment [6] was “inactive” throughout. Besides, the Potency result in [7], in experiment [8] and in [9] was “inactive” each time.

For the compound `C=C(C)C(=O)OCC`, the Potency entry in experiment [1], in experiment [2], in [3], in experiment [4], in [5] and in [6] was “inactive” throughout. For the same compound, the Potency result in [7], in [8] and in experiment [9] was “inactive” in each case.

On to `C[C@@H](c1ncncc1F)C(O)(Cn1cncn1)c1ccc(F)cc1F` (some centres undefined), for which the Potency entry in [1], in [2], in experiment [3], in [4], in [5] and in [6] was “inactive” in each case. Also, the Potency entry in [7], in [8] and in experiment [9] was “inactive” throughout.
